The values that follow come from ChEMBL document CHEMBL1961873, “Compounds: GSK PKIS; Assays: Nanosyn kinase panel” (2012).

The target of assay [1] is Serine/threonine-protein kinase pim-2 (Homo sapiens) (UniProt Q9P1W9). As to conditions: at 1 µM.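 Also: each value is a mean of the inhibition measurements against the kinase.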
The target of assay [2] is Serine/threonine-protein kinase pim-3 (Homo sapiens) (UniProt Q86V86). The following applies: at 0.1 µM.
Assay [3] shares this target. The following applies: at 1 µM.
Assay [4] addresses T1, MAP kinase-activated protein kinase 5 (Homo sapiens) (UniProt Q8IW41).
T1 sequence (whole entry): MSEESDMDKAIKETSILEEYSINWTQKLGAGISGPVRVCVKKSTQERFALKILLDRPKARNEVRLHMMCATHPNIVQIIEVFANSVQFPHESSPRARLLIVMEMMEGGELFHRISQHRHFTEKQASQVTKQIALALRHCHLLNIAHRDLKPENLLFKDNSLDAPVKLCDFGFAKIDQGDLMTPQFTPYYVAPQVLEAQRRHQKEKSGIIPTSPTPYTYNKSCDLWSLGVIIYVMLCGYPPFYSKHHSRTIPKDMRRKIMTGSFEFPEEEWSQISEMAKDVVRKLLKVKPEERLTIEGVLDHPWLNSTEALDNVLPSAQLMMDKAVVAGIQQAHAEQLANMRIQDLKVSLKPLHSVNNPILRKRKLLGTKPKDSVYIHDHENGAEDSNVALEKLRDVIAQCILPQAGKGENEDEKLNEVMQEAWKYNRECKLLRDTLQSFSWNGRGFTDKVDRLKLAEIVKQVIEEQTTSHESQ
The following applies: at 0.1 µM.

Assay [5] has as its target T1, MAP kinase-activated protein kinase 5 (Homo sapiens). As to conditions: at 1 µM.
Assay [6] has as its target Serine/threonine-protein kinase SIK1 (Homo sapiens) (UniProt P57059). As to conditions: at 0.1 µM.
For assay [7] the target is unchanged. As to conditions: at 1 µM.
Assay [8] deals with Serine/threonine-protein kinase SIK2 (Homo sapiens) (UniProt Q9H0K1). The following applies: at 0.1 µM.
Sequence of Serine/threonine-protein kinase SIK2 (Homo sapiens) (Q9H0K1 whole entry, looked up): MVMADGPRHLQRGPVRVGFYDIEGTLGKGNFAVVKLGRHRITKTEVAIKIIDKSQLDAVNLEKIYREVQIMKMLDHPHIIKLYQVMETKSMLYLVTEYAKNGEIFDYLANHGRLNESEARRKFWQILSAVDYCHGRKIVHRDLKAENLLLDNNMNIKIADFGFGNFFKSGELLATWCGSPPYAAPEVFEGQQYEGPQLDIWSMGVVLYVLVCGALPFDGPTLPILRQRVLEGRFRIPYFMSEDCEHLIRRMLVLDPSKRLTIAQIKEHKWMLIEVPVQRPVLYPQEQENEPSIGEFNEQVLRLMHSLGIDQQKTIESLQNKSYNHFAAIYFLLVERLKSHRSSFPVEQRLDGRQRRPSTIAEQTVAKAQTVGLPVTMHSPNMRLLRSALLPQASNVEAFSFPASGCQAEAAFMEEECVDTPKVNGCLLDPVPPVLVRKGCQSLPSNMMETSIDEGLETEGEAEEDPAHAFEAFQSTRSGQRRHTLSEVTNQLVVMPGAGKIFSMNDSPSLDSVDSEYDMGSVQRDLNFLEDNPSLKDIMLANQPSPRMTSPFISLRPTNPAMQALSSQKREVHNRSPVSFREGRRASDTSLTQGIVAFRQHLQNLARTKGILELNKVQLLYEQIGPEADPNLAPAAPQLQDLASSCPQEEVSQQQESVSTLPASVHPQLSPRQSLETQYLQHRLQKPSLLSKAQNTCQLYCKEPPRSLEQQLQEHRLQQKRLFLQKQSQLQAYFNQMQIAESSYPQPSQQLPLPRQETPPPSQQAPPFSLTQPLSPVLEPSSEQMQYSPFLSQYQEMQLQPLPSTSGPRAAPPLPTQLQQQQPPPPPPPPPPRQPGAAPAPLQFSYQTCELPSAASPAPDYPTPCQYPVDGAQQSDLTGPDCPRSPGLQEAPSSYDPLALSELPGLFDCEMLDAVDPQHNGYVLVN
Assay [9] shares this target. The following applies: at 1 µM.
Assay [10] has as its target T2, Serine/threonine-protein kinase TBK1 (Homo sapiens) (UniProt Q9UHD2).
T2 sequence (whole entry): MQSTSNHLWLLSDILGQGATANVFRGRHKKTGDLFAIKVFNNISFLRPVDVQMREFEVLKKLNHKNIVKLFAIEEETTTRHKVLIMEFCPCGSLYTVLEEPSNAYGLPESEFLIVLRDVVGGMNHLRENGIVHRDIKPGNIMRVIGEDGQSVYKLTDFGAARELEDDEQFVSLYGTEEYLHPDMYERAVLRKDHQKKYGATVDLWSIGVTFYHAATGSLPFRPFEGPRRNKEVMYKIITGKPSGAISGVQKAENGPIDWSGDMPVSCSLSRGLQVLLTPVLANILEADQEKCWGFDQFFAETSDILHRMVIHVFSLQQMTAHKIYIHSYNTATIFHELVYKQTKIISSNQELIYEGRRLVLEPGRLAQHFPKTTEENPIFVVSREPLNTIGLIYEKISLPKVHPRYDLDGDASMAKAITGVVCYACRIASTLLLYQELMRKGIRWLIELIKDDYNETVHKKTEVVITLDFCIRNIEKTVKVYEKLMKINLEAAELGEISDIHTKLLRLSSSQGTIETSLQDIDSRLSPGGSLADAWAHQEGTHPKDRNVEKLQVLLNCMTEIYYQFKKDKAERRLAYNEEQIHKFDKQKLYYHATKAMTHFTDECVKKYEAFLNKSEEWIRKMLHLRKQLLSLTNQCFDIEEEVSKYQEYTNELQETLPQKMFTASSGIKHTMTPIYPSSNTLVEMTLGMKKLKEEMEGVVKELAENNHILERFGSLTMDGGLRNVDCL
The following applies: at 0.1 µM.

The target of assay [11] is T2, Serine/threonine-protein kinase TBK1 (Homo sapiens). As to conditions: at 1 µM.
Assay [12] has as its target T3, Testis-specific serine/threonine-protein kinase 1 (Homo sapiens) (UniProt Q9BXA7).
T3 sequence (whole entry): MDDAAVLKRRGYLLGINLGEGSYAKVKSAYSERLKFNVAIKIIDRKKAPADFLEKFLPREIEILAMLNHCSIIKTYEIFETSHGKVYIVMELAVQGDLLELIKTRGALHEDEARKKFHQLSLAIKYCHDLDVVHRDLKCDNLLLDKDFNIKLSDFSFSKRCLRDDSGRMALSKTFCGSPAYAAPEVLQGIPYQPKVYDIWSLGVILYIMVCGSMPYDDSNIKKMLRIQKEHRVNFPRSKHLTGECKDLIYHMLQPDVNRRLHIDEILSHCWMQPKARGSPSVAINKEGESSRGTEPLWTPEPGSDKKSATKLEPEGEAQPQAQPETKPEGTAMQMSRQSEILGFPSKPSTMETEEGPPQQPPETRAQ
The following applies: at 0.1 µM.

For assay [13], the target named is T3, Testis-specific serine/threonine-protein kinase 1 (Homo sapiens). As to conditions: at 1 µM.
For assay [14], the target named is T4, Testis-specific serine/threonine-protein kinase 2 (Homo sapiens) (UniProt Q96PF2).
T4 sequence (whole entry): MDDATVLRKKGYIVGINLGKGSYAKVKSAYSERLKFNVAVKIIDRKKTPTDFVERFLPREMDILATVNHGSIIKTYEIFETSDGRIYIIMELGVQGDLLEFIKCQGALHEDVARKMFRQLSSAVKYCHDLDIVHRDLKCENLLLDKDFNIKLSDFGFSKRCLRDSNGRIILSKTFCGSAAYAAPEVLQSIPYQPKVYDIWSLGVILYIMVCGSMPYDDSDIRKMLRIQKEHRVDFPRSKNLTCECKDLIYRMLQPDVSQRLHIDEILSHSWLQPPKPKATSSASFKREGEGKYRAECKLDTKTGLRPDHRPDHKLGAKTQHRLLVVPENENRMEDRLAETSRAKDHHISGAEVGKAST
As to conditions: at 0.1 µM.

The target of assay [15] is T4, Testis-specific serine/threonine-protein kinase 2 (Homo sapiens). The following applies: at 1 µM.
Assay [16] has as its target Casein kinase I isoform alpha (Homo sapiens) (UniProt P48729). As to conditions: at 0.1 µM.
The target is the same in assay [17]. The following applies: at 1 µM.
For assay [18], the target named is Casein kinase I isoform gamma-1 (Homo sapiens) (UniProt Q9HCP0). The following applies: at 0.1 µM.
Sequence of Casein kinase I isoform gamma-1 (Homo sapiens) (Q9HCP0 whole entry, looked up, canonical isoform): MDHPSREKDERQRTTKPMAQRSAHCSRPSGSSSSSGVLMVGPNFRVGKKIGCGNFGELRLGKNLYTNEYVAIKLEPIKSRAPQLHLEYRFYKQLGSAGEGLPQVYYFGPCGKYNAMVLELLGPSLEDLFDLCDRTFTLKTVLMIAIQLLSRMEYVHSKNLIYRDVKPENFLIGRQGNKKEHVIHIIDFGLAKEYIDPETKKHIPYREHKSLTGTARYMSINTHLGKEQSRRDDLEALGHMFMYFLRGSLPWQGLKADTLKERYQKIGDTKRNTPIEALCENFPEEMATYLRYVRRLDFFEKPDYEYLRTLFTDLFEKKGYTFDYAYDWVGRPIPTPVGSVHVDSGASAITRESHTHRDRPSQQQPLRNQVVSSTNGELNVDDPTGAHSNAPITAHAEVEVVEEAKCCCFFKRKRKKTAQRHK
For assay [19] the target is unchanged. The following applies: at 1 µM.
The target of assay [20] is Casein kinase I isoform gamma-2 (Homo sapiens) (UniProt P78368). As to conditions: at 0.1 µM.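 Also: values are mean inhibition figures reported as part of the GSK PKIS dataset.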
Sequence of Casein kinase I isoform gamma-2 (Homo sapiens) (P78368 whole entry, looked up, canonical isoform): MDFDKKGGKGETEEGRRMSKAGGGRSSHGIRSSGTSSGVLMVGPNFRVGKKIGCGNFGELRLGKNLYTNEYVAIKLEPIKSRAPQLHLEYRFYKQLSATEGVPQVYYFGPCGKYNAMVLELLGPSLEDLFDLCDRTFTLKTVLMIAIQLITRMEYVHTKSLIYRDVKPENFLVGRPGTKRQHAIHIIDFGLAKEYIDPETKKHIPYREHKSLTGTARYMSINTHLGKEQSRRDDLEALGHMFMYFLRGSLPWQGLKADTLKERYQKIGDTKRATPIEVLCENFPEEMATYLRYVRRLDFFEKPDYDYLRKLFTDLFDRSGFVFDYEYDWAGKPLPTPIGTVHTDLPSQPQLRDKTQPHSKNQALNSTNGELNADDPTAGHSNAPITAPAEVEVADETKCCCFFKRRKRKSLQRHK

In general, inhibition refers to the relative decrease from the control value, in per cent.

Sequence of Serine/threonine-protein kinase pim-2 (Homo sapiens) (Q9P1W9 whole entry, looked up): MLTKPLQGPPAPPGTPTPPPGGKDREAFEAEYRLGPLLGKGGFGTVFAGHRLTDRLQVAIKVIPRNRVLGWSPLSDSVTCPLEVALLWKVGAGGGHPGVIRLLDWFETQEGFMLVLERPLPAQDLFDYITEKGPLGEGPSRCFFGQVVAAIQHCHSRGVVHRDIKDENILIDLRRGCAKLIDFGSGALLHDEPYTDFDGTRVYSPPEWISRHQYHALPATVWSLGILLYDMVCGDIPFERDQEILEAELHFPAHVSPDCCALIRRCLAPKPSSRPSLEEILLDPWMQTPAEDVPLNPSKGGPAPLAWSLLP
Sequence of Serine/threonine-protein kinase SIK1 (Homo sapiens) (P57059 whole entry): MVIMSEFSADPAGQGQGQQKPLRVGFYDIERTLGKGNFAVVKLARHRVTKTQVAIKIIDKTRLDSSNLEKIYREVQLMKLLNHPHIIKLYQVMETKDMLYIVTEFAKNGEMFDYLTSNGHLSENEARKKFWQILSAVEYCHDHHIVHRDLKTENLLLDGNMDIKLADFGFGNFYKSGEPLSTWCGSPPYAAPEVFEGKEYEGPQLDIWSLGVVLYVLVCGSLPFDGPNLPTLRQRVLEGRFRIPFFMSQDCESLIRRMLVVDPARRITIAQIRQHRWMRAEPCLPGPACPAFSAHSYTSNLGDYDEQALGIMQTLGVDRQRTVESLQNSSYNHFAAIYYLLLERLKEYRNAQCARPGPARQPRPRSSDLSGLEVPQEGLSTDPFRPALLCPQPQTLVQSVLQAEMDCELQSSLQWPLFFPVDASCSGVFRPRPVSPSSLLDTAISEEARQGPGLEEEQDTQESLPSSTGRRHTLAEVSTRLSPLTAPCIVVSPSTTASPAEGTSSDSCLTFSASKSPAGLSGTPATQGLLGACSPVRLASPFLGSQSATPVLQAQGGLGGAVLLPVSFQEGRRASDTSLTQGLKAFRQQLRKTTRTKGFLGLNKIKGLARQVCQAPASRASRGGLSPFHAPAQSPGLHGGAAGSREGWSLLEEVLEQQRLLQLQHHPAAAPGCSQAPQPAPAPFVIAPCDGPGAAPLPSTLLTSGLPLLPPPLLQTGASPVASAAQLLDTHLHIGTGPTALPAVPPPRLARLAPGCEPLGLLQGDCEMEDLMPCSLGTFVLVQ
Sequence of Casein kinase I isoform alpha (Homo sapiens) (P48729 2-337 limits assumed): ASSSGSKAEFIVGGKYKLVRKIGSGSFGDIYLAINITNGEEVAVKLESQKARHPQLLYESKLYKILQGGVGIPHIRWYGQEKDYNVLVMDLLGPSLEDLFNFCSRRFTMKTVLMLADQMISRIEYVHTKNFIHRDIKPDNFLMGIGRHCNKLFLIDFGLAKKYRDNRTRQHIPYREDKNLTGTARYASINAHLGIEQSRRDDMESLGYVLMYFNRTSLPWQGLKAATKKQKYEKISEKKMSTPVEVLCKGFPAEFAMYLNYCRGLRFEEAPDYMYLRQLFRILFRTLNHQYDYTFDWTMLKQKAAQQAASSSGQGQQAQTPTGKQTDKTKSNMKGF

Take `Fc1ccc(-c2ncn(C3CCNCC3)c2-c2ccnc(Oc3ccc4c(c3)OCO4)n2)cc1`: the inhibition in assay [1] was 0.71%; in [2], 0.14%; in [3], 1.3%; in assay [4] it was 2.12%; in [5], 2.05%; in [6] it was 5.99%. For the same compound, the inhibition in [7] worked out at 6.9%; in [8] it was 2.25%; in [9], 18.5%; in [10], 2.29%; in [11], 4.07%; in [12], 4.2%. Moreover, the inhibition stood at 4.17% in assay [13]; 2.83% in assay [14]; 4.26% in assay [15]; 6.52% in assay [16]; 31% in [17]; 5.84% in assay [18]. Further, the figures for the inhibition in [19] and in assay [20] were 13.1% and 4.86%, respectively.
Turning to `Nc1nccc(-c2c(-c3ccc(F)cc3)ncn2C2CCC(O)CC2)n1` (stereo not given), the inhibition is 0.53% in assay [1]; 0.04% in assay [2]; 0.35% in assay [3]; -0.92% in assay [4]; -0.32% in assay [5]; 0.06% in [6]. The inhibition in assay [7] was 4.75%; in assay [8], -0.25%; in [9] it was 28.6%; in assay [10], 5.52%; in assay [11], 1.41%; in assay [12], -2.82%. Further, the inhibition is -1.96% in assay [13]; -1.46% in [14]; -0.41% in assay [15]; 62.4% in assay [16]; 90.1% in [17]; -1.19% in assay [18]. Besides, the inhibition in assay [19] is 5.79%; in assay [20], -1.13%.
As to `NC(=O)c1cc(-c2ccncc2)cc(-c2ccccc2)c1N`, the inhibition is 0.75% in assay [1]; -4.72% in assay [2]; -1.81% in assay [3]; 1.31% in [4]; 2.24% in assay [5]; 5.39% in assay [6]. Also, the inhibition turned out to be 24% in assay [7]; 7.44% in assay [8]; 14.2% in assay [9]; 3.5% in assay [10]; 9.27% in assay [11]; 3.7% in [12]. Besides, the inhibition in [13] was 5.71%; in assay [14] it was 2.4%; in assay [15], 1.64%; in assay [16], 4.55%; in assay [17], 7.76%; in assay [18] it was 4.75%. In addition, the results for the inhibition in [19] and in [20] were 5.37% and 3.86%, respectively.
`CN(C)CCCNc1nccc(-c2c(-c3ccc(F)cc3)nn3cc(C(F)(F)F)ccc23)n1`: the inhibition in [1] was -3.32%; in assay [2], -0.45%; in assay [3], -0.57%; in [4], 0.44%; in [5], -0.97%; in assay [6] it was 3.07%. For the same compound, the inhibition is 7.21% in assay [7]; -1% in assay [8]; 6.81% in assay [9]; 0.75% in [10]; 4.86% in assay [11]; 1.45% in [12]. Besides, the inhibition in assay [13] is -1.19%; in assay [14], 0.61%; in [15], -2.11%; in assay [16], 1.35%; in [17], 14.8%; in [18] it was -2.45%. The figures for the inhibition in assay [19] and in assay [20] were -1.14% and -3.5%, respectively.
For `COc1cc2ncn(-c3cc(OCc4cccs4)c(C(N)=O)s3)c2cc1OC`, the inhibition in [1] is -1.58%; in assay [2], 3.33%; in assay [3], 8.26%; in assay [4] it was 2.5%; in assay [5] it was 5.17%; in assay [6] it was 4.36%. Further, the inhibition in [7] was 23.7%; in [8], 6.37%; in assay [9], 24.9%; in assay [10], 3.06%; in assay [11], 16.7%; in assay [12], 4.25%. Also, the inhibition in assay [13] is 8.81%; in assay [14], 2.91%; in assay [15], 7.11%; in assay [16], 2%; in [17], 3.36%; in assay [18], -0.26%. The inhibition in [19] is -1.01%; in assay [20], -1.54%.
For the compound `O=C(Nc1n[nH]c2cc(-c3ccccc3)ccc12)C1CC1`, the inhibition in assay [1] was 0.64%; in assay [2] it was -2.16%; in [3], -2.34%; in [4], 1.27%; in [5], 0.86%; in assay [6], 5.14%. The inhibition turned out to be 9.28% in [7]; 5.24% in [8]; 12.8% in assay [9]; 1.84% in assay [10]; 8.06% in [11]; 2.16% in assay [12]. For the same compound, the inhibition was 2.02% in [13]; 1.41% in [14]; 0.6% in assay [15]; 3.51% in [16]; 5.68% in assay [17]; 5.13% in assay [18]. Further, the results for the inhibition in assay [19] and in assay [20] were 5.75% and 4.46%, respectively.
